Screens as filed in PubChem.
Only some compounds are listed: those with a hit (about 8% of all), similar ones and a draw of the others.
HT1080 IDH1KD tx – qHTS for induction of synthetic lethality in tumor cells producing 2HG: qHTS for the HT-1080-IDH1KD cell line; actives 2% (n = 360,000); AID 686971, 2013; Potency, µM (top dose mostly 46.1 µM), without a hit: at the top dose activity, negative = toxicity, most hits filed as cytotoxic; HT-1080 IDH1 knockdown viability, ATP luminescence, 48 h;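 also: 0% = DMSO wells and -100% = cell-free medium wells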
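Using the IDH1-knockdown HT-1080 line run in the same batch and compound series as the NT line, viability after 48 h at 37 °C was determined by CellTiter-Glo luminescence and expressed as % activity.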
KB-3-1 tox – qHTS assay for MDR1-selective chemotherapeutics: Primary screen using the parental adenocarcinoma cell KB-3-1 | actives 1.4% (n = 400,000) | Potency, µM (top dose mostly 46.1 µM), actives largely listed as cytotoxic | AID 1347075, 2019 | KB-3-1 viability, CellTiter-Glo ATP luminescence, 72 h; also: % is scaled to controls: 0 for no effect and ±100 for the full control effect; nearly all actives have a fitted effect of over 60% in size
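Using CellTiter-Glo luminescence, growth of non-resistant KB-3-1 adenocarcinoma cells is assessed 72 h after pin-tool compound addition at 37 °C. Normalized responses across the concentration series yield fitted curves.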
HT1080NT lethal – qHTS for induction of synthetic lethality in tumor cells producing 2HG: qHTS for the HT-1080-NT fibrosarcoma cell line | HT-1080-NT fibrosarcoma viability, CellTiter-Glo ATP luminescence, 48 h | Potency, µM (doses to about 46.1 µM), for the others: top-dose activity, negative = less viability, most hits filed as cytotoxic | actives 1.6% (n = 360,000) | AID 686970, 2013;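 also: NT is the 2HG producing partner of a matched IDH1 knockdown line; 0% = DMSO-treated cells and -100% = media-only wells without cells; nearly all actives have a fitted effect of over 55% in size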
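Viability by CellTiter-Glo luminescence after 48 h compound exposure at 37C of HT-1080-NT cells (750/well, RPMI, 5% FBS). % activity scaled between DMSO wells and medium-only wells, then curve-fitted and categorized by curve class.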
MCF10A rereplic – A quantitative high throughput screen for small molecules that induce DNA re-replication in MCF 10a normal breast cells; Potency, µM (top dose mostly 46.1 µM), for the others: top-dose activity, positive = re-replication, hits mostly activators; MCF 10A DNA re-replication, Hoechst nuclear intensity, 48 h; actives 2.9% (n = 350,000); also: % of control where 0% means no effect; nearly all actives have a fitted effect of over 50% in size
SW480 rereplic – A quantitative high throughput screen for small molecules that induce DNA re-replication in SW480 colon adenocarcinoma cells. SW480 DNA re-replication, Hoechst DNA content imaging, 48 h. Potency, µM (doses to about 46.1 µM), for the others: at the highest dose re-replication activation, hits mostly activators. actives 1.8% (n = 340,000); also: % of control where 0% means no effect; nearly all actives have a fitted effect of over 55% in size
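SW480 cells exposed to compounds for 48 hr at 37 C, 5% CO2, then Hoechst-stained 40 min. Nuclear DNA content imaged by fluorescence scanning (405 nm excitation, 500-530 nm emission); re-replication scored as increased high-intensity nuclei.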
KB-V1 MDR tox – qHTS assay for MDR1-selective chemotherapeutics: Primary screen using the drug-selected MDR subline cells KB-V1; KB-V1 MDR cells viability, CellTiter-Glo, 72 h; Potency, µM (top dose mostly 46.1 µM), hits mostly cytotoxic; actives 3.4% (n = 400,000); also: % is scaled to controls: 0 for no effect and ±100 for the full control effect; nearly all actives have a fitted effect of over 60% in size
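KB-V1 cells (P-gp-expressing MDR subline of KB-3-1) in phenol-red-free DMEM with 10% FBS were exposed to library compounds over a concentration series for 72 h at 37 degrees C. Viability read by CellTiter-Glo luminescence; concentration-effect curves fitted after normalization.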
Starred values were filed as active, the others as inactive; i = inactive; u = inconclusive; x = no result shown. Calls follow the shape of the dose curve; as a rule, active = well fitted curve in the direction sought with a large enough effect; inconclusive = small, poorly fitted or top-dose-only effect, or another doubt; inactive = no such curve, though single readings can be large; an effect the other way counts as inactive or inconclusive. Potency is read from the fitted curve at half-maximal effect.

SMILES	HT1080 IDH1KD tx	KB-3-1 tox	HT1080NT lethal	MCF10A rereplic	SW480 rereplic	KB-V1 MDR tox
O=C(NNC(=S)NCc1ccccc1)c1ccccc1OC(F)F	0%	i	-2%	0%	-75%	i
O=C(Nc1ccc(SC(F)F)cc1)c1cc(-c2ccc3c(c2)OCCO3)on1	x	i	x	x	x	i
N#Cc1c(-c2cccc(Br)c2)cc(-c2ccco2)[nH]c1=O	-15%	i	-6%	7.3µM*	u	i
Cc1ccc(Cl)cc1N1CCN(C(=O)c2ccc(CS(=O)Cc3ccc(Cl)cc3)o2)CC1 (centres undefined)	u	i	-17%	u	0%	i
COc1ccc(C(=O)NNc2ccccc2)cc1	-10%	i	u	8%	2%	i
COc1ccc(C(=O)NN=C(Cc2ccccc2)Cc2ccccc2)cc1OC	4%	i	5%	u	u	u
O=C(NC12CC3CC(CC(C3)C1)C2)c1ccccc1O	u	i	-23%	8.2µM*	2%	i
Cn1c(CC2C(=O)Nc3ccc(Br)cc32)nc2ccccc2c1=O (centres undefined)	-27%	u	u	u	-1%	10µM*
O=c1c(-c2nnc(SCc3ccc(Cl)cc3)o2)cccn1Cc1ccccc1	u	i	u	17%	19%	4.6µM*
Cc1cc2c(cc1C)-n1nnnc1C(N1CCN(CC(=O)N3CCCC3)CC1)C(=O)N2 (centres undefined)	15%	i	22%	x	x	i
Cc1cc(C)nc(SCC(=O)NC2=NN=C(c3ccc(Br)cc3)CS2)n1	16µM*	u	22µM*	10%	u	i
O=C(COc1ccc(Br)cc1Cl)Nc1ncn[nH]1	x	i	x	x	x	i
NC(=S)NN=C1CCCCCCCC1	-1%	18µM*	-2%	-7%	-5%	i
O=C(N/N=C/c1cc(Cl)c(O)c(Cl)c1)c1cc2c(ccc3ccccc32)o1	u	i	-3%	u	15µM*	i
COc1ccc([C@H]2CC(=O)C=C(c3ccc(NC(C)=O)cc3)C2)cc1OC	-1%	i	4%	19%	-10%	i
O=C(CSC1=Nc2ccccc2N=C(c2ccc(F)cc2)C1)NCc1ccc(Cl)cc1	x	i	x	x	x	i
CCOC(=O)c1nn(-c2ccccc2C)c2nc(-c3ccc(C)cc3)c(C#N)c(=O)n12	-10%	i	-3%	-4%	1%	i
CC(C)C[C@H]1CN([C@@H](Cc2ccccc2)CN2CCC[C@@H]2CN2C(=O)C(=O)NC[C@@H]2Cc2ccccc2)C(=O)C(=O)N1CC1CCCCC1	16µM*	u	u	x	x	i
COc1ccccc1-c1nc2c(c(SCc3cc(C)ccc3C)n1)Cc1c(CO)cnc(C)c1O2	x	i	x	x	x	i
COc1ccc(CNS(=O)(=O)CCNC(=O)c2cccc(OC)c2)cc1	3%	i	5%	3%	-3%	16µM*
COc1cc(-c2noc(-c3ccc(NCc4cccnc4)c([N+](=O)[O-])c3)n2)cc(OC)c1OC	x	i	x	x	x	26µM*
CC(C)CCn1c(-c2nonc2N)nc2ccccc21	u	i	u	16µM*	u	i
COc1cc(CNCc2ccccn2)ccc1OCc1ccc(Cl)cc1Cl	21µM*	u	23µM*	20%	u	u
Cc1ccc(S(=O)(=O)c2cnc(SCC(=O)Nc3cccc(Cl)c3)nc2N)cc1C	x	i	x	x	x	i
NS(=O)(=O)c1cccc(NC(=O)c2ccccc2NS(=O)(=O)c2ccc(F)cc2)c1	0%	i	0%	1%	-1%	i
SMILES	HT1080 IDH1KD tx	KB-3-1 tox	HT1080NT lethal	MCF10A rereplic	SW480 rereplic	KB-V1 MDR tox
O=C1NC(=O)/C(=C/c2cccc([N+](=O)[O-])c2)N1	-6%	u	-8%	3%	3%	i
Cc1ccc(S(=O)(=O)N2CCN(C(=O)COC(=O)C3CCC3)CC2)cc1	15%	i	-3%	-1%	6.5µM*	i
CCc1ccccc1NC(=O)CN(C)C(=O)CSc1nnc(Nc2ccc(C)cc2)s1	0%	i	-8%	-36%	-51%	15µM*
CCc1ccc(OCC(=O)N/N=C(\C)c2ccccc2OC(F)F)cc1	-8%	i	-11%	u	-123%	16µM*
N#CC1=C(SCC(=O)Nc2ccccc2)NC(=O)CC1c1ccco1 (centres undefined)	u	u	14µM*	-3%	-1%	15µM*
Cc1ccc(Cn2c(SCC(=O)N3CC(=O)Nc4ccccc43)nc3ccccc3c2=O)cc1	u	i	-11%	20%	x	21µM*
Cc1ccc2nc(/C(C#N)=C\c3ccc(Oc4ccc(C(F)(F)F)cc4[N+](=O)[O-])cc3)[nH]c2c1	u	u	u	3%	13µM*	u
Cc1cc(C)c(C(=O)OCc2csc(CC(=O)Nc3ccccc3C)n2)c(C)c1	-4%	i	-5%	0%	10%	i
COc1ccc(NC(=O)Cn2c(=O)oc3cc(S(=O)(=O)N4CCC(C)CC4)ccc32)c(OC)c1	x	u	x	x	x	i
CCn1c(C)c(P(c2ccccc2)c2ccccc2)[n+]2ccccc12	-8%	9.2µM*	-30%	29%	4%	i
O=C(O)c1ccc(N=c2oc3cc(O)ccc3cc2C(=O)NCc2ccccc2)cc1	1%	i	-13%	u	244%	i
CCOc1ccc(Br)cc1S(=O)(=O)Nc1cccc(S(=O)(=O)N(C)c2ccccc2)c1	-27%	u	-9%	u	8%	4.1µM*
CCc1ccc(OCC(=O)NC(NC(=S)Nc2ccc(Cl)cc2)C(Cl)(Cl)Cl)cc1 (centres undefined)	u	8.2µM*	u	u	-168%	3.7µM*
Cc1ccc(OCc2nc(-c3ccc(C(=O)NCCc4ccc(Cl)cc4)cc3)oc2C)cc1	x	i	x	x	x	i
COC(=O)c1nnn(CC(=O)Nc2c(C)cccc2C)c1N	x	i	x	x	x	u
COc1cc2c3nnc(-c4ccc(F)cc4)c-3cn(Cc3ccccc3F)c2cc1OC	u	15µM*	u	9.2µM*	u	i
